SMN2 splice enh: enhancers of SMN2 splice variant expression; hit rate 2.8% among 210,000; HEK293 SMN2-luciferase splicing reporter, luminescence, 30-36 h; AID 1458; Potency, µM (series often up to 46.1 µM), without a hit: top-dose activity change, positive = activation, actives largely listed as activators; also: % of control where 0% means no effect; nearly all actives have a fitted effect of over 55% in size
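HEK293 cells carry an SMN2 minigene-luciferase reporter in which exon 7 inclusion puts luciferase in frame. Cells were seeded at 2000 cells/well, attached for 10-12 hours, then exposed to compounds for 30-36 hours at 37C before ONE-Glo luminescence.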
NPC1 promoter act: activates the NPC1 promoter. Huh7 NPC1 promoter luciferase reporter, 24 h. Potency, µM (titrated, usually from 9.22 µM), without a hit: at the top dose activation, hits mostly activators. hit rate 2.4% among 320,000. AID 485313; also: % of control where 0% means no effect; nearly all actives have a fitted effect of over 60% in size
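Stably transfected Huh7 (NPC1 promoter→luciferase), 1500 cells/well in Opti-MEM + 10% FBS, 2 h settle, then compound 24 h at 37 °C. Luminescence after 10 min with Amplite reagent.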
ELG1 genotoxic: induces genotoxicity in HEK293T cells with luciferase-tagged ELG1 | HEK293T ELG1-luciferase reporter, luminescence, 16 h | Potency, µM (highest dose often 46 µM), inactives show at the highest dose activity change, positive = activation, usual class: activators | hit rate 1.3% among 330,000 | AID 504466; also: % of control where 0% means no effect; nearly all actives have a fitted effect of over 60% in size
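After overnight (16 hr) compound treatment at 37 °C, ELG1-luciferase HEK293T cells were lysed with ONE-Glo; luminescence quantified 30 min later at room temperature.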
Rab9 promoter act: Rab9 promoter activation. Huh7 Rab9 promoter-luciferase reporter, luminescence, 24 h. Potency, µM (series often up to 9.22 µM), for the others: top-dose activation, negative = inhibition, hits mostly activators. hit rate 2.8% among 320,000. AID 485297; also: % of control where 0% means no effect; nearly all actives have a fitted effect of over 60% in size
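Huh7 reporter line, Rab9 promoter upstream of luciferase. Compound exposure 24 h at 37 °C in reduced-serum medium with 10% FBS. Read-out: luminescence.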
FLuc counter: inhibits or activates purified firefly luciferase, miR-21 counter-screen. AID 588342. Potency, µM (doses to about 57.5 µM), inactives show top-dose activity change, negative = inhibition, actives largely listed as inhibitors. purified FLuc, Km substrates, luminescence inhibition. hit rate 6.9% among 360,000;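 also: plate controls were vehicle for no effect and reference inhibitor for full effect; nearly all actives have a fitted effect of over 55% in size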
Target sequence (P08659 whole entry, looked up): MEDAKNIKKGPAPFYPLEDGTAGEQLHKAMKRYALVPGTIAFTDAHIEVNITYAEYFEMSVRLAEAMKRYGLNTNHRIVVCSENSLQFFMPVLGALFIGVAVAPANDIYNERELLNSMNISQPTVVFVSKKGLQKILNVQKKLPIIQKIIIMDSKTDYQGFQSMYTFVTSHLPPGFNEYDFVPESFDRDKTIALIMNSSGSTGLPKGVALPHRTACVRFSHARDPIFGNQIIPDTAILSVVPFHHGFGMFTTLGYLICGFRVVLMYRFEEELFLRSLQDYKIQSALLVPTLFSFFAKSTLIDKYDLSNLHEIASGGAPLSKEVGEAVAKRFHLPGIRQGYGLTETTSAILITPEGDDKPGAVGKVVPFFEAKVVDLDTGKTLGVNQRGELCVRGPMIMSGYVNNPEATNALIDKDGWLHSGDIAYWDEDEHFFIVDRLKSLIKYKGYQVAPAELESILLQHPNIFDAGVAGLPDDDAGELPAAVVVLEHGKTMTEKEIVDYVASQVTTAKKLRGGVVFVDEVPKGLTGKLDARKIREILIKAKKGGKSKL
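Biochemical qHTS of compounds, final roughly 60 µM downward over six points, against 10 nM purified firefly luciferase using Km concentrations of substrates (10 uM D-luciferin, 10 uM ATP) in Tris acetate pH 7.5 buffer; luminescence output.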
ELG1 DNA repair: blocks ELG1-dependent DNA repair in HEK293T cells; HEK293T ELG1-luciferase reporter, luminescence, 16 h; DNA damage induced by 5-fluorouridine; Potency, µM (titrated, usually from 46.1 µM), inactives show at the highest dose activity change, negative = inhibition, most hits filed as inhibitors; hit rate 2.3% among 330,000; AID 504467; also: % is scaled to controls: 0 for no effect and ±100 for the full control effect; nearly all actives have a fitted effect of over 55% in size
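5-Fluorouridine DNA damage + compound/DMSO, 2,000 cells/well, 16 h, 37 °C/5% CO2. ONE-Glo, 30 min RT, luminescence. Readout = decrease in reporter signal.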
Numbers without * were called inactive; ? = inconclusive; nt = not tested or not shown; [ ] = another dose, or the depositor's remark. Rows were chosen to be rich in hits. Some 9.2% of all compounds tested hit in one or more screens of this group. Calls follow the shape of the dose curve; as a rule, active = well fitted curve in the direction sought with a large enough effect; inconclusive = small, poorly fitted or top-dose-only effect, or another doubt; inactive = no such curve, though single readings can be large; an effect the other way counts as inactive or inconclusive. Potency is read from the fitted curve at half-maximal effect.

SMILES	SMN2 splice enh	NPC1 promoter act	ELG1 genotoxic	Rab9 promoter act	FLuc counter	ELG1 DNA repair
CCSc1ccc([C@@H]2[C@H]3C(=O)N(C)C(=O)[C@H]3[C@]3(C(=O)OC)CCCCN23)cc1OC	nt	-0.4%	-6.9%	0.1%	-5.2%	?
Cc1ccc(C(=O)Nc2cccc(NC(=O)c3cccs3)c2)c(C)c1	nt	0.1%	-6.8%	6.2%	12µM*	-18.1%
Cc1ccccc1-c1ccc(/C=C2/SC(N3CCOCC3)=NC2=O)o1	nt	-5.4%	-2.3%	-8.9%	?	8.2µM*
COc1ccccc1CNC(=O)c1ccc2c(c1)N(Cc1c(F)cccc1Cl)C(=O)CS2	-22.1%	nt	nt	nt	-9.0%	nt
CN(CCC#N)c1ccc(/C=C(\C#N)c2ccccn2)cc1	1µM*	0.501µM*	0.651µM*	0.501µM*	1.51µM*	?
Cc1c(C)n(CCCN(C)C)c2ncnc(NCc3ccccc3)c12	nt	-5.0%	1.0%	-4.0%	-0.6%	24.1%
CCCc1nnc(NC(=O)Cc2coc3cc(C)cc(C)c23)s1	-0.1%	nt	nt	nt	-2.1%	nt
O=C(O)COc1ccccc1/C=N/NC(=O)c1cc2ccccc2cc1O	nt	-4.8%	-0.8%	2.9%	7.57µM*	?
O=C(Cc1ccc([N+](=O)[O-])cc1)NCc1ccccc1Cl	5.6%	0.6%	1.0%	-1.1%	-12.1%	13.7%
O=C(O)/C=C/C(=O)Nc1ccc2nccnc2c1	42.4%	-1.5%	?	3.8%	?	?
Cc1cc(C)c(N=Cc2c(O)c3ccccc3oc2=O)c(C)c1	nt	16.8%	?	1.8%	3.79µM*	?
Cc1ccc2c(=O)c(C(=O)c3cccc(Cl)c3)cn(CC(=O)Nc3ccc4c(c3)OCCO4)c2n1	nt	nt	nt	nt	2.6%	nt
COC(=O)c1ccc2c(=O)n(NC(=O)C(c3ccccc3)c3ccccc3)c(=S)[nH]c2c1	-17.5%	1.5%	-8.7%	-3.3%	-16.3%	25.9µM*
O=C(Nc1ccc(F)cc1F)c1cc2ccccc2oc1=O	nt	2µM*	4.61µM*	1.78µM*	0.757µM*	?
Cc1ccc2[nH]cc(C(=O)NCc3cccs3)c(=O)c2c1	-24.3%	-6.7%	-3.0%	-1.7%	-13.1%	?
CCc1ccc(/C=C2/SC(=S)N(CCC(=O)NCCCN3CCOCC3)C2=O)cc1	nt	10.3%	13.3%	-6.8%	5.36µM*	14.9%
COc1ccc(N(CC(=O)NC2CCCC2)C(=O)CCC(=O)Nc2cc(C)on2)cc1OC	nt	-0.4%	0.9%	-8.2%	-0.1%	2.4%
CC(=O)NC1C(OC2OC(CC(O)C3OC([N+]4=CCC(=O)NC4=O)C(O)C3O)C(O)C(O)C2NC(=O)/C=C/CCCCCCCCC(C)C)OC(CO)C(O)C1O (stereo unspecified)	-33.3%	nt	nt	nt	nt	nt
CCOc1ccc(OCc2ccc(C(=O)NC(C)C)o2)cc1	nt	?	3.7%	26.2%	-18.4%	?
CSC(=S)N/N=C/c1ccccc1	3.0%	-2.3%	-1.6%	-3.8%	15.1µM*	5.5%
Cc1ccc(C(=O)COC(=O)c2cccc(NC(=O)c3ccc(Cl)cc3Cl)c2)cc1	?	nt	nt	nt	0.849µM*	nt
CN(C)c1ccc(/C=C(\NC(=O)c2ccccc2)C(=O)NCc2cccnc2)cc1	nt	0.5%	-1.5%	-2.6%	10.7µM*	4.4%
Cc1cc(C(=O)COC(=O)c2ccco2)c(C)n1Cc1ccco1	13.2%	?	2.59µM*	1.41µM*	0.213µM*	?
CCCCCCCCc1nc(SC(C)C(=O)O)n[nH]1 (stereo unspecified)	2.7%	1.6%	-3.4%	1.5%	?	-12.3%
Cc1cccc(-c2cnn(-c3cccc([N+](=O)[O-])c3)c2N)c1	?	17.7%	7.9%	27.5%	?	-23.0%
SMILES	SMN2 splice enh	NPC1 promoter act	ELG1 genotoxic	Rab9 promoter act	FLuc counter	ELG1 DNA repair
C=CCNc1ncnc2c1cnn2-c1ccc(Cl)cc1	2.82µM*	0.891µM*	1.84µM*	1.12µM*	0.849µM*	?
O=C(c1ccc(-c2cccc(C(F)(F)F)c2)o1)N1CCOCC1	28.2%	23.6%	16.4µM*	19.5%	?	?
COc1cccc(/C(C#N)=C/c2c(-c3ccc(Cl)cc3)nc3c(C)cccn23)c1	-8.0%	-2.4%	-17.3%	-5.6%	5.5%	14.6µM*
COc1cc(/C=C2\CCC/C(=C\c3ccc(O)c(OC)c3)C2=O)ccc1O	nt	-4.3%	-10.8%	-12.8%	19µM*	?
N/C(=N\OC(=O)C1CCCCC1)c1cccnc1	-7.9%	7.1%	3.1%	5.8%	19µM*	22.4%
Cc1c(C(=O)Nc2cc(F)cc(F)c2)cnn1-c1ccccc1	nt	1.26µM*	?	2.51µM*	7.57µM*	?
COc1ccc(CNCCC(c2ccccc2)C2CCOC(C)(C)C2)cc1 (stereo unspecified)	-32.5%	-3.3%	-9.3%	0.4%	1.1%	-13.7%
O=C(Nc1c(-c2ccccc2)nc2ccccn12)c1ccccc1F	-1.9%	-2.2%	1.8%	1.4%	-5.8%	7.6%
CCCCn1c(/C=C/c2ccco2)nc2ccccc21	15.8µM*	11.4%	12.5%	12.5%	13.5µM*	?
Cc1sc2nc(-c3ccccc3)oc(=O)c2c1C	nt	20.0%	2.6%	20.5%	5.36µM*	13.1%
O=C(Nc1ccccc1F)C(=O)Nc1cccc2ccccc12	nt	?	?	2.82µM*	?	?
COc1ccc(Nc2cc(C)c3ccc(O)cc3n2)cc1	nt	4.8%	6.7%	-3.3%	23.9µM*	6.7%
O=C(NC1=NCCS1)c1ccc(OCC2CCCO2)cc1 (stereo unspecified)	10µM*	0.398µM*	?	0.355µM*	?	?
COc1cccc(-c2ncc3ccccc3c2COC(=O)c2cccc(Br)c2)c1	nt	4.0%	-3.9%	-6.0%	-1.5%	?
CSc1nc(N)nc(-c2cccs2)c1C#N	-11.2%	0.6%	6.4%	1.2%	?	?
COc1ccc(/C=N/Nc2nc3ccccc3[nH]2)cc1OC	0.8%[1.84 µM]	?	11.1%	?	7.57µM*	?
COc1ccc(-c2oc(=O)c3cc(OC)c(OC)cc3c2C#CCCCO)cc1	nt	nt	10.1%	nt	nt	?
O=C(N/N=C/c1c[nH]c2ccccc12)c1ccn[nH]1	26.6%	6.9%	10.1%	?	21.3µM*	?
O=C(CCc1ccccc1)Nc1cc2c(cc1Cl)OCCO2	12.6µM*	3.55µM*	?	3.16µM*	10.7µM*	?

Bioassay records: PubChem, National Center for Advancing Translational Sciences (NCATS)
